The values below come from PubChem BioAssay (NCI).

About 79,000 compounds went through this panel and 15% of them were active in at least one assay; those are over-represented in the sample as a whole. A number with no mark means an inactive call. Active and inactive are the calls of the source. Cut-off read from the data, not from the text of the source: active = growth inhibition above about 70%; inactive = the rest.

The nature of assay [1]: NCI Yeast Anticancer Drug Screen. Data for the rad50 strain (AID 155).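 Note: 0% = growth of vehicle-only cultures of the same strain.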 The settings on record: S. cerevisiae rad50 strain growth inhibition, hits give high values. Summed up: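 Relative growth inhibition (compound vs vehicle) was measured in yeast with a defined repair-gene alteration.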
A short description of assay [2]: NCI Yeast Anticancer Drug Screen. Data for the mec2-1 strain (AID 157). The settings on record: S. cerevisiae mec2-1 strain, hits give high values. A digest of the protocol: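 Growth inhibition is read against vehicle-treated controls after compound exposure of the mec2-1 yeast strain, which is defective in DNA damage repair or cell cycle control.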
Assay [3] is described as follows: NCI Yeast Anticancer Drug Screen. Data for the sgs1 mgt1 strain (AID 161).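 Note: 0% = growth of cultures given vehicle only.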 To be noted: S. cerevisiae sgs1 mgt1 strain, hits give high values. Summed up:
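This yeast growth screen uses a strain with defined DNA-repair lesions; compound-treated growth is compared with vehicle-treated growth.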

Assay [4] is described as follows: NCI Yeast Anticancer Drug Screen. Data for the cln2 rad14 strain (AID 165).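 Note: 0% = growth equal to vehicle treated cultures.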 To be noted: S. cerevisiae cln2 rad14 strain, hits give high values. Summed up: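 Growth inhibition, relative to vehicle-treated controls, is the read-out. The test organism is a yeast strain with defined genetic alterations, cln2 rad14.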
Assay [5] can be described thus: NCI Yeast Anticancer Drug Screen. Data for the bub3 strain (AID 167). To be noted: S. cerevisiae bub3 mutant strain, hits give high values. Summed up:
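Screening used yeast with an engineered genetic alteration affecting cell cycle control. Compound-exposed cultures were compared with vehicle cultures, and reduced growth was taken as inhibition.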

Assay [6] can be described thus: NCI Yeast Anticancer Drug Screen. Data for the mlh1 rad18 strain (AID 175). The settings on record: S. cerevisiae mlh1 rad18 strain growth inhibition, hits give high values. Summed up: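 Cells of a genetically altered yeast strain, deficient in DNA damage repair, were treated with compound. Their growth was then compared with that of vehicle-treated cultures to give inhibition.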

The mark [7] stands for this setting: at 5.0 µM (retest, dose inferred, filed as 0.5).
Where [8] appears, read: at 50.0 µM (retest, dose inferred, filed as 5.0).

Consider `O=Cc1c(I)cc(I)c(O)c1I`, for which the growth inhibition in assay [1] (setting [7]) was 45%; in assay [1] (setting [8]), 88% (active); in assay [1] (at 50.0 µM), 98.6% (active); in assay [2] (setting [7]), 46%; in assay [2] (setting [8]) it was 99% (active); in assay [2] (at 50.0 µM), 98.7% (active). Moreover, the growth inhibition in assay [3] (setting [7]) was 79% (active); in assay [3] (setting [8]) it was 100% (active); in assay [3] (at 50.0 µM), 97.9% (active); in assay [4] (setting [7]), 42%; in assay [4] (setting [8]) it was 97% (active); in assay [4] (at 50.0 µM) it was 95.1% (active). The growth inhibition is 44% in assay [5] (setting [7]); 67% in assay [5] (setting [8]); 96.8% (active) in assay [5] (at 50.0 µM); 56% in assay [6] (setting [7]); 97% (active) in assay [6] (setting [8]); 97.3% (active) in assay [6] (at 50.0 µM).
`CCCCCCCCN(CCCCCCCC)CC(O)c1cc(-c2ccc(OC)cc2)nc2cc(Cl)ccc12` (stereo not given): the growth inhibition in assay [1] (setting [7]) is -2%; in assay [1] (setting [8]) it was 81% (active); in assay [1] (at 50.0 µM) it was 42.5%; in assay [2] (setting [7]), 8%; in assay [2] (setting [8]), 86% (active); in assay [2] (at 50.0 µM) it was 92.5% (active). Besides, the growth inhibition is 17% in assay [3] (setting [7]); 85% (active) in assay [3] (setting [8]); 48.6% in assay [3] (at 50.0 µM); 8% in assay [4] (setting [7]); 76% (active) in assay [4] (setting [8]); 84% (active) in assay [4] (at 50.0 µM). Besides, the growth inhibition is 12% in assay [5] (setting [7]); 85% (active) in assay [5] (setting [8]); 75.7% (active) in assay [5] (at 50.0 µM); 7% in assay [6] (setting [7]); 84% (active) in assay [6] (setting [8]); 89% (active) in assay [6] (at 50.0 µM).
Regarding `C[n+]1c(-c2ccc(/C=N\Nc3nnc(S)n3/N=C/c3ccc(-c4cn5ccccc5[n+]4C)cc3)cc2)cn2ccccc21`, the growth inhibition in assay [1] (setting [7]) is 7%; in assay [1] (setting [8]) it was 98% (active); in assay [1] (at 50.0 µM) it was 94.5% (active); in assay [2] (setting [7]), -16%; in assay [2] (setting [8]), 96% (active); in assay [2] (at 50.0 µM), 92.9% (active). For the same compound, the growth inhibition in assay [3] (setting [7]) was 3%; in assay [3] (setting [8]), 97% (active); in assay [3] (at 50.0 µM) it was 95.8% (active); in assay [4] (setting [7]), 4%; in assay [4] (setting [8]) it was 94% (active); in assay [4] (at 50.0 µM) it was 92.1% (active). The growth inhibition is 29% in assay [5] (setting [7]); 98% (active) in assay [5] (setting [8]); 93% (active) in assay [5] (at 50.0 µM); 10% in assay [6] (setting [7]); 97% (active) in assay [6] (setting [8]); 96.8% (active) in assay [6] (at 50.0 µM).
On to `Cc1ccc(NC(=O)CSC(N)=O)cc1C`, for which the growth inhibition in assay [1] (setting [7]) was 4%; in assay [1] (setting [8]) it was 22%; in assay [1] (at 50.0 µM), 81.5% (active); in assay [2] (setting [7]), 1%; in assay [2] (setting [8]) it was 40%; in assay [2] (at 50.0 µM) it was 70.1% (active). The growth inhibition in assay [3] (setting [7]) is 1%; in assay [3] (setting [8]), 30%; in assay [3] (at 50.0 µM), 87.3% (active); in assay [4] (setting [7]), 1%; in assay [4] (setting [8]) it was 9%; in assay [4] (at 50.0 µM) it was 58.5%. For the same compound, the growth inhibition in assay [5] (setting [7]) was 5%; in assay [5] (setting [8]), 69%; in assay [5] (at 50.0 µM), 86.2% (active); in assay [6] (setting [7]), 8%; in assay [6] (setting [8]), 20%; in assay [6] (at 50.0 µM) it was 72% (active).
`COc1ccc(CSC(=S)Nc2ccc(SC)c(Cl)c2)cc1`: the growth inhibition in assay [1] (setting [7]) was 50%; in assay [1] (setting [8]), 90% (active); in assay [1] (at 50.0 µM), 96.4% (active); in assay [2] (setting [7]), 23%; in assay [2] (setting [8]) it was 96% (active); in assay [2] (at 50.0 µM) it was 98.1% (active). The growth inhibition in assay [3] (setting [7]) was 62%; in assay [3] (setting [8]), 94% (active); in assay [3] (at 50.0 µM), 97% (active); in assay [4] (setting [7]), -10%; in assay [4] (setting [8]) it was 88% (active); in assay [4] (at 50.0 µM), 94.5% (active). Moreover, the growth inhibition in assay [5] (setting [7]) is 16%; in assay [5] (setting [8]), 97% (active); in assay [5] (at 50.0 µM), 97% (active); in assay [6] (setting [7]) it was 65%; in assay [6] (setting [8]), 94% (active); in assay [6] (at 50.0 µM), 97.9% (active).
